Records with an inconclusive call do not appear. The list shows a part of the results. The source made the active and inactive calls. Unless noted, the call rests on the fitted dose curve; in most records, active means well fitted curve in the direction sought with a large enough effect; inconclusive means small, poorly fitted or top-dose-only effect, or another doubt; inactive means no such curve, though single readings can be large; an effect the other way counts as inactive or inconclusive.
Legend:
[1] = target: Tumor susceptibility gene 101 protein (Homo sapiens) (UniProt Q99816); assay: qHTS Assay for Iinhibitors of HIV-1 Budding by Blocking the Interaction of PTAP/TSG101: Hit Validation (AID 651600); further: on the % scale 0 is the no-effect control and ±100 the full control effect; nearly all actives have a fitted effect of over 70% in size
Method in brief: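 Fluorescence polarization binding assay: Tsg101 binding domain (10 uM final) pre-dispensed with compounds, then FITC-labeled PTAP-motif peptide (50 nM final) added; 20 min at r.t. in HEPES pH 7.5 buffer with NaCl, Tween 20, EDTA, TCEP.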

[2] = Confirmation and Secondary Assay for Modulators of Hemoglobin Beta Chain Splicing at IVS2 654 locus (AID 910);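 further: HeLa cells stably carrying EGFP split by mutant beta-globin IVS2-654 intron; % of control where 0% means no effect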
Method in brief: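 HeLa cells stably expressing EGFP interrupted by β-globin IVS2-654 intron, seeded overnight in Opti-MEM/2% FCS, then treated 2 days at 37 °C. Restored splicing read as total peak GFP intensity per well by laser scanning cytometry (488 nm excitation, 500–520 nm emission); 500 nM antisense PNA as control.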

[3] = Confirmation and Secondary Assay for Modulators of Hemoglobin Beta Chain Splicing at IVS2 705 locus (AID 930);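 further: HeLa cells stably expressing the EGFP-705 splicing reporter; GFP fluorescence per well restored by corrected splicing of the IVS2-705 intron in EGFP; % of control where 0% means no effect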
Method in brief: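 Assay measures total GFP intensity per well in HeLa EGFP-705 cells after 2 days with compound; mis-splicing normally truncates EGFP, so fluorescence indicates corrected splicing.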

[4] = target: Ubiquitin carboxyl-terminal hydrolase 1 (Homo sapiens) (UniProt O94782); assay: Inhibitors of USP1/UAF1: Pilot qHTS (AID 504865); further: nearly all actives have a fitted effect of over 35% in size; further: potency means the concentration at half of the fitted maximal effect
Method in brief: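 USP1/UAF1 complex (1nM) preincubated with compound 15 min at room temperature, then Ub-Rho substrate (150nM final) added. Fluorescence read kinetically at 480/540 nm, 6 reads every 60 seconds. Buffer: 50mM HEPES pH 7.8, 0.5mM EDTA, 0.1 mg/ml BSA, 1mM TCEP, 0.01% Tween-20.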

[5] = target: Phosphoglycerate kinase, glycosomal (Trypanosoma brucei brucei) (UniProt P07378); assay: qHTS for inhibitors of Phosphogylcerate Kinase: Hit Validation Screen (AID 686980); details: TbPGK coupled GAPDH assay, Kinase-Glo luminescence; further: potency means the concentration at half of the fitted maximal effect; nearly all actives have a fitted effect of over 65% in size
Method in brief: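 Recombinant glycosomal PGK reaction used 1,3-bisphosphoglycerate generated in-well by GAPDH (100nM final) in 100mM TEA pH 7.6, 5mM MgCl2, 0.01% Tween-20. After 60 minutes at room temperature, ATP was read by Kinase-Glo Plus luminescence end-point.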

[6] = target: DNA polymerase iota (Homo sapiens) (UniProt Q9UNA4); assay: qHTS for Inhibitors of Polymerase Iota: Confirmatory Assay for Cherry-picked Compounds (AID 720496); details: Pol iota primer extension, TAMRA/BHQ fluorescence; further: potency means the concentration at half of the fitted maximal effect
Method in brief: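 Enzyme (10 nM Pol iota) and compound sit together for 15 min at room temperature. Adding annealed primer/TAMRA-reporter/BHQ-2-template substrate, 50 nM final, starts the reaction, which is followed by fluorescence over 10 min.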

[7] = target: Bifunctional 3'-5' exonuclease/ATP-dependent helicase WRN (Homo sapiens) (UniProt Q14191); assay: qHTS for Inhibitors of WRN Helicase: Confirmatory Assay for Cherry-picked Compounds. (AID 720497); details: WRN helicase DNA unwinding, fluorescence kinetic; further: potency means the concentration at half of the fitted maximal effect; nearly all actives have a fitted effect of over 65% in size
Method in brief: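 WRN at 20 nM final was preincubated with compound for 15 min at room temperature; the reaction was started with 100 nM forked duplex oligonucleotide and 2 mM ATP (final). Red fluorescence (ex 525/em 598 nm) was read kinetically, with inhibition normalized to enzyme-only and buffer-only wells.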

[8] = qHTS for Inhibitors of WRN Helicase: Thiazole Orange DNA Binding Counterscreen (AID 720499);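 further: drop in dye fluorescence marks compound binding to DNA; on the % scale 0 is the no-effect control and ±100 the full control effect; nearly all actives have a fitted effect of over 60% in size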
Method in brief: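 Here, compounds that displace thiazole orange (100 nM) from unlabeled DNA (50 nM) lower fluorescence, read at excitation 480 nm and emission 530 nm after a 15 min room-temperature incubation.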

[9] = target: DNA polymerase kappa (Homo sapiens) (UniProt Q9UBT6); assay: qHTS for Inhibitors of Polymerase Kappa: Confirmatory Assay for Cherry-picked Compounds (AID 720501); details: purified Pol-kappa, fluorescent strand-displacement substrate; further: potency means the concentration at half of the fitted maximal effect
Method in brief: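 10 nM human Pol-kappa was preincubated with compound 15 min at room temperature, then 50 nM (final) primer/template substrate with TAMRA-labeled reporter strand and BHQ-2-labeled template added. Fluorescence (Ex 525, Em 598 nm) read at 0 and 10 min.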

[10] = target: RecQ-like DNA helicase BLM (Homo sapiens) (UniProt P54132); assay: qHTS for Inhibitors of WRN Helicase: BLM Helicase Counterscreen for WRN Inhibitors (AID 720503); details: Recombinant BLM helicase DNA unwinding, red fluorescence; further: potency means the concentration at half of the fitted maximal effect; nearly all actives have a fitted effect of over 60% in size
Method in brief: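 BLM at 1 nM was preincubated with compound for 15 min at room temperature in 25 mM Tris-HCl pH 8.0, 50 mM NaCl, 2 mM MgCl2, 1 mM DTT and 0.01% Tween-20. Unwinding was started with 100 nM DNA and 2 mM ATP (final). Fluorescence (ex 525/em 598 nm) was read twice, 15 min apart, and normalized to enzyme-free and DMSO controls.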

[11] = target: Androgen receptor (Homo sapiens) (UniProt P10275); assay: qHTS assay for small molecule agonists of androgen receptor signaling (AID 588515; active means well fitted curve in the direction sought with a large enough effect in the signal ratio, with a control signal flat; the % refers to the signal ratio; further: on the % scale 0 is the no-effect control and ±100 the full control effect); details: AR-UAS-bla HEK293, beta-lactamase ratio, agonist 16 h; hits give high values
Method in brief: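 Stimulation of an AR-responsive β-lactamase reporter in GripTite HEK293 cells was measured after 16 h compound exposure at 37 °C, via CCF4 fluorescence after 2 h RT. EC50 from Hill fits, normalized to R1881 at 30 nM.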

[12] = target: Androgen receptor (Homo sapiens) (UniProt P10275); assay: qHTS assay for small molecule antagonists of androgen receptor signaling (AID 588516; active means well fitted curve in the direction sought with a large enough effect in the signal ratio, with a control signal flat, not every such curve was filed as active; the % refers to the signal ratio; further: on the % scale 0 is the no-effect control and ±100 the full control effect)
Method in brief: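 AR-UAS-bla-GripTite HEK 293 cells (2000/well, 5 h at 37 C) received compound titrations, then R1881 at 10 nM final; after 16 h at 37 C, CCF4 dye 2 h RT, beta-lactamase fluorescence read; IC50 from Hill fits.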

[13] = target: Bile acid receptor (Homo sapiens) (UniProt Q96RI1); assay: qHTS assay for small molecule antagonists of farnesoid X receptor signaling (AID 588526; calls by dose curve; further: on the % scale 0 is the no-effect control and ±100 the full control effect)
Method in brief: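 Antagonist mode: titrated compounds tested against chenodeoxycholic acid stimulation (normalized to 50 uM CDCA and DMSO) in GeneBLAzer HEK293T cells for 16 h. Beta-lactamase read by CCF4 fluorescence; IC50 from Hill fits.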

[14] = target: Luciferin 4-monooxygenase (Photinus pyralis) (UniProt P08659); assay: Biochemical firefly luciferase enzyme assay for NPC (AID 624030);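 further: purified P. pyralis luciferase at 10 nM with luciferin and ATP substrate; 0% = DMSO and -100% = full luciferase inhibition by PTC124 control; nearly all actives have a fitted effect of over 70% in size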
Method in brief: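 Purified P. pyralis luciferase at 10 nM in 50 mM Tris Acetate (final), luminescence read within 5 minutes of enzyme addition to compounds. Activity normalised to PTC124 versus DMSO; concentration-response curves classed by r2, magnitude and activity.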

[15] = S16 Schwann cell viability assay (CellTiter-Glo assay) (AID 624031);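 further: native untransfected S16 rat Schwann cells; cellular ATP luminescence as a viability measure; plate controls were DMSO-treated cells for no effect and cell-free wells for full effect; nearly all actives have a fitted effect of over 70% in size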
Method in brief: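 Concentration-effect curves come from CellTiter-Glo luminescence of S16 rat Schwann cells after 24 h compound exposure. Each reading was normalized to DMSO wells (0%) and wells without cells, and curves were ranked by r2 and response magnitude.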

[16] = S16 Schwann cell PMP22 intronic element firefly luciferase assay (AID 624032); further: nearly all actives have a fitted effect of over 30% in size; further: potency means the concentration at half of the fitted maximal effect
Method in brief: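 Rat S16 Schwann cells stably carrying firefly luciferase driven by a PMP22 intronic element, in 10% FBS, treated 24 h at 37 C. ONE-Glo luminescence normalized to PTC124 control and DMSO (0%); curves classed by r2, magnitude and activity.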

[17] = S16 Schwann cell PMP22 intronic element beta-lactamase assay (AID 624044; calls by dose curve; further: nearly all actives have a fitted effect of over 15% in size; further: potency means the concentration at half of the fitted maximal effect;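 on ratio activity, negative = inhibition: 0% = DMSO and -100% = potassium clavulanate positive control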); details: S16 rat Schwann cells, PMP22 element beta-lactamase FRET, 24 h; ratio activity, negative = inhibition: at 38.3 µM (top of the series)
Method in brief: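 Beta-lactamase reporter under a PMP22 intronic regulatory element in stable S16 rat Schwann cells; 24 h compound exposure. 460 nm blue signal normalized between DMSO (0%) and potassium clavulanate, with 535 nm FRET tracking viability; curves classed by r2 and response.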

[18] = tested on: DFO2036; assay: qHTS profiling for inhibitors of Plasmodium falciparum proliferation (AID 504749); further: nearly all actives have a fitted effect of over 60% in size; further: potency means the concentration at half of the fitted maximal effect;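 on activity, negative = inhibition: 0% = DMSO vehicle and full inhibition = artemisinin control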; details: P. falciparum in erythrocytes, SYBR Green DNA, 72 h; series mostly up to 28.7 µM
Method in brief: (§1)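 SYBR Green fluorescence (ex 485 nm, em 535 nm) reports parasite DNA after 72 h compound exposure of infected red cells at 0.3% parasitemia, 2.5% hematocrit; signal normalized to 0.29 uM artemisinin and vehicle wells.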

[19] = tested on: PC26; assay: as above; details: P. falciparum in erythrocytes, SYBR Green DNA, 72 h; series mostly up to 28.7 µM
Method in brief: as §1

[20] = target: Cytochrome P450 3A4 (Homo sapiens) (UniProt P08684); assay: qHTS Assay for Inhibitors and Substrates of Cytochrome P450 3A4 (AID 884); further: on the % scale 0 is the no-effect control and ±100 the full control effect; nearly all actives have a fitted effect of over 50% in size
Method in brief: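 Luminescent readout of luciferin produced by CYP3A4 (20 nM) dealkylation of Luciferin-PPXE, 25 uM (its KM). NADPH-driven reaction ran 60 min at RT after 10 min compound preincubation; data scaled to 57 uM ketoconazole as 100% inhibition.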

Sequence of Ubiquitin carboxyl-terminal hydrolase 1 (Homo sapiens) (O94782 whole entry, looked up): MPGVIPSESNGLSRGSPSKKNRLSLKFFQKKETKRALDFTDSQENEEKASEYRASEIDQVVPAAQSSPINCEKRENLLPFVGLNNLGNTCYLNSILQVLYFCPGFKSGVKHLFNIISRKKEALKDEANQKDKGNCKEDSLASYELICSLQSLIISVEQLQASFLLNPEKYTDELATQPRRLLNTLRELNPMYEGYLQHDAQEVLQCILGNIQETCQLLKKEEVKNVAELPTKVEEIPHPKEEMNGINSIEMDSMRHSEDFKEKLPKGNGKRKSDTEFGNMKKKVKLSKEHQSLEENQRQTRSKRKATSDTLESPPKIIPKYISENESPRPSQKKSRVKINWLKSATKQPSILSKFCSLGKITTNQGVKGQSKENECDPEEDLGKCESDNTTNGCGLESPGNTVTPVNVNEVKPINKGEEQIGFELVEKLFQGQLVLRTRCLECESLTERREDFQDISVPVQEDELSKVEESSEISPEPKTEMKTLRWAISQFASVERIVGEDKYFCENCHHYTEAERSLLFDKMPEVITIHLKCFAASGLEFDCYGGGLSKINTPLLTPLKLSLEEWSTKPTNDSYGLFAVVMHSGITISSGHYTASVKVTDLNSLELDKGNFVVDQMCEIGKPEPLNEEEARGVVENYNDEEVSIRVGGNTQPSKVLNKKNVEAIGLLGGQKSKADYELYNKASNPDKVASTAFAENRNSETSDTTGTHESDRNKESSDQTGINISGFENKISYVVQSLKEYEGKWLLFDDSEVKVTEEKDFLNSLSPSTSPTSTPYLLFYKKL
Sequence of Luciferin 4-monooxygenase (Photinus pyralis) (P08659 whole entry, looked up): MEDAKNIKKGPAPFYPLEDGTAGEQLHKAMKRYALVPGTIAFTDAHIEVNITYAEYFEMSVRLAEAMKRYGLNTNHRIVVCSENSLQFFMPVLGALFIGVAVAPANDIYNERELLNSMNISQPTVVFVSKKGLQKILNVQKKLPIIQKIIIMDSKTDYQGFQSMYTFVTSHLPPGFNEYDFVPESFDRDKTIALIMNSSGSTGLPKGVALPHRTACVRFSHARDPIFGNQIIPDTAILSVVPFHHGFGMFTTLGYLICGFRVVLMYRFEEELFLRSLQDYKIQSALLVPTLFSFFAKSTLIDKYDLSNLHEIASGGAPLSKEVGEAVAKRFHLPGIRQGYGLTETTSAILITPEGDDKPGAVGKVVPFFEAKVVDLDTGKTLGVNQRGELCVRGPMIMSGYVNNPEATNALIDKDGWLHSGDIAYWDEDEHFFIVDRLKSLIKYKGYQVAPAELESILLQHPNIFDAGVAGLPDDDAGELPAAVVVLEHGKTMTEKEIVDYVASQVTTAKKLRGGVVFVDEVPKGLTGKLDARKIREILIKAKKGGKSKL
Sequence of Androgen receptor (Homo sapiens) (P10275 whole entry, looked up): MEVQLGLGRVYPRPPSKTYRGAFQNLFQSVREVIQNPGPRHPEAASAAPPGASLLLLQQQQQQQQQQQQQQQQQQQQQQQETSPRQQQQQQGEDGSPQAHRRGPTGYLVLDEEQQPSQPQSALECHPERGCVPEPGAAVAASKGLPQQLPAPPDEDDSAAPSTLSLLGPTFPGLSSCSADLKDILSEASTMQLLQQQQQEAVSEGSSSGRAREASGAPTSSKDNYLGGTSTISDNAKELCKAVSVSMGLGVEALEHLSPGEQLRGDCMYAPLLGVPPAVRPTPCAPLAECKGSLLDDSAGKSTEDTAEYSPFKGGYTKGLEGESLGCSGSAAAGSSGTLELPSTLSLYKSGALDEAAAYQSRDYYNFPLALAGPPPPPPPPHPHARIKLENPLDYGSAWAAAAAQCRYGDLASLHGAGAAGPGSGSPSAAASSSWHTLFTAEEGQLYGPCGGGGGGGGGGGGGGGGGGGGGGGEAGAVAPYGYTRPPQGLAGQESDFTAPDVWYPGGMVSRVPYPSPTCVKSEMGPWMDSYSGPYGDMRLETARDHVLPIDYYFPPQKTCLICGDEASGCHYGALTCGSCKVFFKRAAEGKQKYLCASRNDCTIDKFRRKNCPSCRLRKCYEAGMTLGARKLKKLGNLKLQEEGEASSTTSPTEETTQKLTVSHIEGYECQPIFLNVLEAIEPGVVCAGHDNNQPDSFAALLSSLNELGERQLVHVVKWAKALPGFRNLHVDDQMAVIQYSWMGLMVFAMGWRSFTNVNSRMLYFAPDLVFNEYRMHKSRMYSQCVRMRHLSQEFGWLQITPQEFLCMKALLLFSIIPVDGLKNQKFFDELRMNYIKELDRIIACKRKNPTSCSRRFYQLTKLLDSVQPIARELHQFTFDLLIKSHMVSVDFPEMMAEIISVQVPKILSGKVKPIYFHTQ
Sequence of Cytochrome P450 3A4 (Homo sapiens) (P08684 whole entry, looked up): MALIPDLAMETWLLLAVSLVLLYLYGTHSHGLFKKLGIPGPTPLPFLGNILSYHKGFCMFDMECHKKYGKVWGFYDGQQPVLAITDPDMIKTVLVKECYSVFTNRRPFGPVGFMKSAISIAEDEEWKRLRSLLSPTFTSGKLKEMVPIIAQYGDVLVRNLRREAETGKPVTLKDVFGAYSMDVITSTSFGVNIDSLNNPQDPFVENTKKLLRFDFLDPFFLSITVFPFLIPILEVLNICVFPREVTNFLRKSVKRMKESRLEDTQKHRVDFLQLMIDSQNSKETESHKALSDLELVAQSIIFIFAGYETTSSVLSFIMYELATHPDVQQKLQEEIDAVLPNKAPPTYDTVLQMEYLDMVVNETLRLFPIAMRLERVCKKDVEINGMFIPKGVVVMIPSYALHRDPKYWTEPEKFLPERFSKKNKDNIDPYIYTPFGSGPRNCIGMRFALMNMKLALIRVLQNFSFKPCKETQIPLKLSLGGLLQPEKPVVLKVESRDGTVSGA
Sequence of Phosphoglycerate kinase, glycosomal (Trypanosoma brucei brucei) (P07378 whole entry, looked up): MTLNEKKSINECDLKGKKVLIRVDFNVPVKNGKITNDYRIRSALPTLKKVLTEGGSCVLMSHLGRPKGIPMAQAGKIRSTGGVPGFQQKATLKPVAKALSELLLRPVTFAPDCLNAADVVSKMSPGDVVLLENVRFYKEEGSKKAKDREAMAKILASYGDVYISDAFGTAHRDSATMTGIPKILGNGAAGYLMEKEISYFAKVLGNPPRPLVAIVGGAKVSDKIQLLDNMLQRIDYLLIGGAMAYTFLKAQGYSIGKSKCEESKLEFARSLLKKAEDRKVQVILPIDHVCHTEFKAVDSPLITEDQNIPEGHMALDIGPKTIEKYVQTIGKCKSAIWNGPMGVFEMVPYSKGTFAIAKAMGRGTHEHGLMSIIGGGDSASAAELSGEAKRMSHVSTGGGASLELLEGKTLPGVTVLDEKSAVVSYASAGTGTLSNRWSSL
Sequence of RecQ-like DNA helicase BLM (Homo sapiens) (P54132 whole entry, looked up): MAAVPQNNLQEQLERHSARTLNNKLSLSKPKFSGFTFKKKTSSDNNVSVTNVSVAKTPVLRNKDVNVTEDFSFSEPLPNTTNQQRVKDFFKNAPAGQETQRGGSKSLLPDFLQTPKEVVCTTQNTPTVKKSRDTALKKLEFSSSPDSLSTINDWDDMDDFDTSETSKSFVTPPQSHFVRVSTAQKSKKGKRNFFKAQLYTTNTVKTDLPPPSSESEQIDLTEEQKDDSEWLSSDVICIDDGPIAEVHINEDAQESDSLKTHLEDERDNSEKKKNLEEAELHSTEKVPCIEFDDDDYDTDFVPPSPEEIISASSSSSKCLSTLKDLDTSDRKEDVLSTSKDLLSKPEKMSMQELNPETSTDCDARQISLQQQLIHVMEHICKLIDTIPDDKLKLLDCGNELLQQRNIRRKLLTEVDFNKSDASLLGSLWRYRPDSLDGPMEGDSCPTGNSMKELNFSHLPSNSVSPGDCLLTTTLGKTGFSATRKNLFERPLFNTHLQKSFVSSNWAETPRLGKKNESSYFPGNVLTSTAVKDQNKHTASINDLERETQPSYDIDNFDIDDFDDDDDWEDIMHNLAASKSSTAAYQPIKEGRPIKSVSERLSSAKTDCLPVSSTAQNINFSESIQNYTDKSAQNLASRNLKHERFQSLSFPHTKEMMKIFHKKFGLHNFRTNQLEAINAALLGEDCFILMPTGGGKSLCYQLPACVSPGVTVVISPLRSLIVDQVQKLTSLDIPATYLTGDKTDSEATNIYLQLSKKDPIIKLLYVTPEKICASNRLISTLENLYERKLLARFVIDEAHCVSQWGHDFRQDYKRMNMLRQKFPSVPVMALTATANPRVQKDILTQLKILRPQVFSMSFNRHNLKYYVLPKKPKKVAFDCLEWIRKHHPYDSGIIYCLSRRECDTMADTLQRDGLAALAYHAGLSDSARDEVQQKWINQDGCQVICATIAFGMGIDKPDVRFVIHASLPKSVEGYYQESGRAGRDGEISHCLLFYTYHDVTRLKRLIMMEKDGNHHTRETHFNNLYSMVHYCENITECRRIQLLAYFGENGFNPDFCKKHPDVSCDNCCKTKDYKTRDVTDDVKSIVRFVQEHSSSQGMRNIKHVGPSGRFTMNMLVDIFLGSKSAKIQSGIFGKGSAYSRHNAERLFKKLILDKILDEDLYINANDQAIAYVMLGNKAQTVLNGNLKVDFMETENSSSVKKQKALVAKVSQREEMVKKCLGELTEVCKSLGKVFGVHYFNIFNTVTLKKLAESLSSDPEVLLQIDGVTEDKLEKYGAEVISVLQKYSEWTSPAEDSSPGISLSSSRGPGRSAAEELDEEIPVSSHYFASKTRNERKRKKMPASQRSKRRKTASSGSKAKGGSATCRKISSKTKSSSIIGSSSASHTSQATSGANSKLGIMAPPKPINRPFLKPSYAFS
Sequence of Tumor susceptibility gene 101 protein (Homo sapiens) (Q99816 whole entry, looked up, the tested form may be a part): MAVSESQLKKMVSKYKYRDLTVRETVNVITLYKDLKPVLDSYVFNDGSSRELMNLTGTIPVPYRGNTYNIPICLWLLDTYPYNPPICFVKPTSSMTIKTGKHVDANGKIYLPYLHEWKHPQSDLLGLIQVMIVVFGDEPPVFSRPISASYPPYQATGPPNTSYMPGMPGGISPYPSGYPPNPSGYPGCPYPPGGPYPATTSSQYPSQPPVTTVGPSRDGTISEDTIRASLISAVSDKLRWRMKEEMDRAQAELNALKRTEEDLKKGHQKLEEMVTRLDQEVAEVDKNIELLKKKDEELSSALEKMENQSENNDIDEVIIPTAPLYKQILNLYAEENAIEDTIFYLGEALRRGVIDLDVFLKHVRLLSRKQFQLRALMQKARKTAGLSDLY

CC(=O)Nc1ccc2nc3c(=O)[nH]c(=O)[nH]c3nc2c1
inactive: Potency [1]

CC(=O)OCC1=C(C(=O)O)N2C(=O)C(NC(=O)CSc3ccncc3)[C@@H]2SC1 (some centres not stated)
inactive: Potency [2] | Potency [3] | Potency [4]

COc1ccc(-c2nc3c(c(SCC(=O)Nc4ccc(C(=O)O)cc4)n2)Cc2ccccc2O3)cc1
active: Potency [5] 3.26 µM | Potency [6] 4.23 µM | Potency [7] 7.64 µM | Potency [9] 2.67 µM | Potency [10] 3.04 µM
inactive: outcome [8]

CC1CCC(C(C)C)C(O)C1 (configuration not stated)
inactive: Potency [4] | activation [11] 13.2% | outcome [12] | Potency [13] | Potency [14] | Potency [15] | Potency [16] | Potency [17] | Potency [18] | Potency [19]

CO/N=C(/C(=O)NC1C(=O)N2C(C(=O)O)=C(COC(N)=O)CSC12)c1ccco1 (configuration not stated)
inactive: Potency [20] | Potency [2] | Potency [3] | Potency [4]

CO/N=C(/C(=O)N[C@H]1C(=O)N2C(C(=O)O)=C(COC(C)=O)CSC12)c1csc(N)n1 (some centres not stated)
inactive: Potency [20] | Potency [2] | Potency [3]

Cc1ccc(S(=O)(=O)NC(=O)NC(C)Cc2ccccc2)cc1 (configuration not stated)
inactive: Potency [4] | Potency [14] | Potency [15] | Potency [16] | Potency [18] | Potency [19]

CC(C)C[C@@H](NC(=O)[C@@H](Cc1ccccc1)NC(=O)c1cnccn1)B(O)O
inactive: Potency [4] | Potency [14] | Potency [15]
active: Potency [16] 0.0051 µM | Potency [17] 0.0224 µM | Potency [18] 0.112 µM | Potency [19] 0.338 µM

CC(C)(C)C(=O)OCC(=O)C1CCC2C3CCC4=CC(=O)CCC4(C)C3CCC12C (configuration not stated)
inactive: Potency [4] | Potency [14] | Potency [17] | Potency [18] | Potency [19]

C=C1[C@@H]2CC[C@H](C2)C1(C)C
inactive: Potency [14] | Potency [15] | Potency [16] | Potency [17] | Potency [18] | Potency [19]

CC1(C)C2CC[C@]1(C)[C@@H](O)C2
inactive: Potency [4] | Potency [14] | Potency [15] | Potency [17] | Potency [18] | Potency [19]

CO[C@H]1OC2O[C@@]3(C)CC[C@H]4[C@H](C)CC[C@@H]([C@H]1C)[C@@]24OO3 (some centres not stated)
inactive: Potency [4] | Potency [14] | Potency [17]
active: Potency [16] 3.22 µM | Potency [18] 0.0158 µM | Potency [19] 0.0151 µM

C/C1=C2/[N-]C(C(CC(N)=O)[C@@]2(C)CCC(=O)NCC(C)OP(=O)([O-])O[C@H]2[C@@H](O)[C@@H](n3cnc4cc(C)c(C)cc43)O[C@@H]2CO)[C@]2(C)N=C(/C(C)=C3N=C(/C=C4N=C1C(CCC(N)=O)C\4(C)C)[C@@H](CCC(N)=O)[C@]\3(C)CC(N)=O)[C@@H](CCC(N)=O)[C@]2(C)CC(N)=O.CC(=O)O.[Co] (some centres not stated)
inactive: Potency [18] | Potency [19]
active: Potency [4] 56.2 µM | Potency [16] 2.56 µM

CC(=O)NC[C@@H]1CN(c2ccc(N3CCOCC3)c(F)c2)C(=O)O1
inactive: Potency [4] | Potency [14] | Potency [16] | Potency [18] | Potency [19]

CC(c1ncncc1F)[C@](O)(Cn1cncn1)c1ccc(F)cc1F (some centres not stated)
inactive: Potency [4] | Potency [14] | Potency [15] | Potency [16] | Potency [17] | Potency [18] | Potency [19]

C=NC(C(=O)NC1C(=O)N2C1SC(C)(C)C2C(=O)O)c1ccccc1 (configuration not stated)
inactive: Potency [2] | Potency [3] | Potency [14] | Potency [15] | Potency [16] | Potency [17] | Potency [18] | Potency [19]

Reference: PubChem BioAssay (NCATS)
